From PubChem BioAssay AID1159580 (chemical genetic matrix, 2015)
Several values for one entry are separate records, joined by “and”; a condition that tells them apart may be missing. Equal entries are not always repeated. In all, about 5,500 compounds went through this assay and about 2,000 (36%) were called active. Another 18% or so got no clear call; they are omitted. Rule as the data show it: active = normalized growth mostly below about 0.91 (no sharp cut-off); inconclusive = no clear call, values can overlap the other calls; inactive = mostly above about 0.92. The list shows a part of the results.

Test: chemical genetic growth profiling, strain panel (AID 1159580);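 also: tested at 20 µM; growth read once vehicle control cultures reached saturation at 30 °C; 1 = growth at the plate median or of vehicle wells; lower values mean less growth of the strain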
Conditions: S. cerevisiae deletion strains, growth OD

Measured: normalized growth

COc1ccc(-c2coc3c(OC)c(OC)cc(O)c3c2=O)cc1
inactive: locus YAL021C, strain ccr4, active compounds read low 1.03 | locus YAL026C, strain drs2, active compounds read low 1 | locus YAL030W, strain snc1, active compounds read low 0.997 | locus YBL061C, strain skt5, active compounds read low 0.999 | locus YBR009C, strain hhf1, active compounds read low 1.01 | locus YBR023C, strain chs3, active compounds read low 0.99 | locus YBR171W, strain sec66, active compounds read low 1.03 | locus YBR229C, strain ROT2, active compounds read low 0.988 | locus YBR231C, strain swc5, active compounds read low 0.994 | locus YBR279W, strain paf1, active compounds read low 0.995 | locus YCL011C, strain gbp2, active compounds read low 0.998 | locus YCL016C, strain dcc1, active compounds read low 1 | locus YCL029C, strain bik1, active compounds read low 0.975 | locus YCL061C, strain MRC1, active compounds read low 1.01 | locus YCL069W, strain vba3, active compounds read low 0.999 | locus YCR088W, strain abp1, active compounds read low 0.997 | locus YDL005C, strain med2, active compounds read low 1 | locus YDL035C, strain GPR1, active compounds read low 0.981 | locus YDL040C, strain nat1, active compounds read low 1 | locus YDL074C, strain BRE1, active compounds read low 0.924 | locus YDL101C, strain DUN1, active compounds read low 0.988 | locus YDL185W, strain tfp1, active compounds read low 1.01 | locus YDL192W, strain arf1, active compounds read low 0.942 | locus YDR001C, strain nth1, active compounds read low 0.997 | locus YDR069C, strain doa4, active compounds read low 1 | locus YDR101C, strain arx1, active compounds read low 0.947 | locus YDR137W, strain rgp1, active compounds read low 0.951 | locus YDR159W, strain sac3, active compounds read low 0.988 | locus YDR162C, strain NBP2, active compounds read low 0.959 | locus YDR195W, strain ref2 1.05 | locus YDR297W, strain sur2, active compounds read low 0.992 | locus YDR318W, strain mcm21, active compounds read low 0.948 | locus YDR334W, strain swr1, active compounds read low 1.01 | locus YDR335W, strain msn5, active compounds read low 1 | locus YDR388W, active compounds read low 0.974 | locus YDR392W, strain spt3, active compounds read low 0.965 | locus YDR502C, strain sam2, active compounds read low 0.95 | locus YEL003W, strain gim4, active compounds read low 0.994 | locus YEL037C, strain rad23, active compounds read low 1.01 | locus YEL061C, strain CIN8 (second series), active compounds read low 1.01 | locus YER015W, strain faa2, active compounds read low 1 | locus YER016W, strain bim1, active compounds read low 1.01 | locus YER110C, active compounds read low 0.959 | locus YER111C, strain swi4, active compounds read low 1.03 | locus YER155C, strain BEM2 (second series), active compounds read low 1.01 | locus YER155C, strain BEM2, active compounds read low 0.996 | locus YER167W, strain BCK2, active compounds read low 0.99 | locus YFR010W, strain ubp6, active compounds read low 1.01 | locus YGL078C, strain dbp3, active compounds read low 0.968 | locus YGL086W, strain mad1, active compounds read low 0.954 | locus YGL167C, strain pmr1, active compounds read low 1.01 | locus YGL173C, strain kem1, active compounds read low 1 | locus YGL227W, strain vid30, active compounds read low 1 | locus YGL240W, strain doc1, active compounds read low 0.991 | locus YGL248W, strain PDE1, active compounds read low 0.96 | locus YGL253W, strain hxk2, active compounds read low 1.01 | locus YGR078C, strain PAC10, active compounds read low 0.956 | locus YGR135W, strain pre9, active compounds read low 0.928 | locus YGR229C, strain SMI1, active compounds read low 0.896 | locus YHR013C, strain ard1, active compounds read low 0.989 | locus YHR027C, strain rpn1, active compounds read low 1.01 | locus YHR030C, strain SLT2, active compounds read low 0.917 | locus YHR079C, strain IRE1 (second series), active compounds read low 0.978 | locus YHR079C, strain IRE1, active compounds read low 0.925 | locus YHR094C, strain hxt1, active compounds read low 0.982 | locus YHR129C, strain ARP1, active compounds read low 0.985 | locus YHR142W, strain chs7, active compounds read low 0.976 | locus YHR200W, strain rpn10, active compounds read low 0.941 | locus YIL066C, strain RNR3, active compounds read low 0.986 | locus YIL073C, strain SPO22, active compounds read low 0.9 | locus YIL125W, strain kgd1, active compounds read low 0.983 | locus YIR030C, strain dcg1, active compounds read low 0.961 | locus YJL092W, strain hpr5, active compounds read low 1.01 | locus YJL095W, strain BCK1 (second series), active compounds read low 0.995 | locus YJL095W, strain BCK1, active compounds read low 0.871 and 0.958 | locus YJL115W, strain asf1, active compounds read low 1.01 | locus YJL129C, strain trk1, active compounds read low 0.999 | locus YJL134W, strain LCB3, active compounds read low 1 | locus YJL154C, strain vps35, active compounds read low 1.01 | locus YJL164C, strain tpk1, active compounds read low 0.997 | locus YJL166W, strain qcr8, active compounds read low 0.996 | locus YJL168C, strain set2, active compounds read low 0.978 | locus YJL187C, strain SWE1 (second series), active compounds read low 0.968 | locus YJL187C, strain SWE1, active compounds read low 0.992 | locus YJR066W, strain TOR1, active compounds read low 0.863 | locus YKL009W, strain mrt4, active compounds read low 0.972 | locus YKL068W, active compounds read low 0.993 | locus YKL085W, strain MDH1 (second series), active compounds read low 0.979 | locus YKL085W, strain MDH1, active compounds read low 0.979 | locus YKL160W, strain elf1, active compounds read low 0.991 | locus YKR026C, strain gcn3, active compounds read low 1.01 | locus YKR091W, strain srl3, active compounds read low 0.999 | locus YLL001W, strain dnm1, active compounds read low 1.01 | locus YLL026W, active compounds read low 1.01 | locus YLL041C, strain sdh2, active compounds read low 1.01 | locus YLR027C, strain aat2, active compounds read low 1 | locus YLR039C, strain RIC1, active compounds read low 0.903 | locus YLR058C, strain SHM2, active compounds read low 0.96 | locus YLR102C, strain apc9, active compounds read low 0.986 | locus YLR113W, strain HOG1, active compounds read low 0.949 | locus YLR221C, strain rsa3, active compounds read low 0.997 | locus YLR258W, strain gsy2, active compounds read low 0.982 | locus YLR262C, strain YPT6 (second series), active compounds read low 0.949 | locus YLR268W, strain sec22, active compounds read low 0.927 | locus YLR320W, strain mms22, active compounds read low 0.993 | locus YLR330W, strain CHS5, active compounds read low 0.976 | locus YLR342W, strain FKS1, active compounds read low 1 | locus YLR357W, strain rsc2, active compounds read low 0.989 | locus YLR370C, strain arc18, active compounds read low 1 | locus YLR371W, strain rom2, active compounds read low 0.945 | locus YLR384C, strain iki3, active compounds read low 1.01 | locus YLR418C, strain cdc73, active compounds read low 0.855 | locus YML016C, strain PPZ1, active compounds read low 0.985 | locus YML032C, strain rad52, active compounds read low 0.951 | locus YML120C, strain ndi1, active compounds read low 0.997 | locus YML124C, strain tub3, active compounds read low 0.981 | locus YMR058W, strain fet3, active compounds read low 1.01 | locus YMR078C, strain ctf18, active compounds read low 0.976 | locus YMR125W, strain sto1, active compounds read low 1.01 | locus YMR129W, active compounds read low 1 | locus YMR205C, strain PFK2, active compounds read low 0.991 | locus YMR223W, strain ubp8, active compounds read low 0.95 | locus YMR231W, strain pep5, active compounds read low 0.995 | locus YMR263W, strain SAP30, active compounds read low 0.97 | locus YMR307W, strain GAS1, active compounds read low 0.787 | locus YNL067W, strain RPL9B, active compounds read low 0.968 | locus YNL071W, strain lat1, active compounds read low 1 | locus YNL128W, strain TEP1, active compounds read low 1.01 | locus YNL183C, strain NPR1, active compounds read low 0.913 | locus YNL209W, strain ssb2, active compounds read low 0.999 | locus YNL233W, strain BNI4, active compounds read low 0.908 | locus YNL248C, strain rpa49, active compounds read low 1.01 | locus YNL250W, strain rad50, active compounds read low 0.997 | locus YNL271C, strain bni1, active compounds read low 0.98 | locus YNL298W, strain CLA4, active compounds read low 0.965 | locus YNL322C, strain KRE1 (second series), active compounds read low 1.01 | locus YNR049C, strain mso1, active compounds read low 1 | locus YNR052C, strain pop2, active compounds read low 0.977 | locus YOL012C, strain htz1 0.766 | locus YOL147C, strain pex11, active compounds read low 0.96 | locus YOR001W, strain rrp6, active compounds read low 1.01 | locus YOR061W, strain CKA2, active compounds read low 1 | locus YOR069W, strain VPS5, active compounds read low 0.995 | locus YOR070C, strain gyp1, active compounds read low 1.02 | locus YOR080W, strain dia2, active compounds read low 1.01 | locus YOR083W, strain WHI5, active compounds read low 0.99 | locus YOR106W, strain vam3, active compounds read low 0.989 | locus YOR136W, strain idh2, active compounds read low 0.976 | locus YOR144C, strain elg1, active compounds read low 0.979 | locus YOR184W, strain ser1, active compounds read low 0.887 | locus YOR231W, strain MKK1, active compounds read low 0.949 | locus YOR265W, strain rbl2, active compounds read low 1.01 | locus YOR270C, strain vph1, active compounds read low 0.945 | locus YOR290C, strain snf2, active compounds read low 0.986 | locus YOR316C, strain cot1, active compounds read low 0.991 | locus YPL051W, strain arl3, active compounds read low 0.997 | locus YPL078C, strain atp4, active compounds read low 0.991 | locus YPL106C, strain sse1, active compounds read low 0.948 | locus YPL240C, strain hsp82, active compounds read low 0.994 | locus YPL241C, strain CIN2, active compounds read low 1.01 | locus YPL256C, strain CLN2, active compounds read low 0.904 | locus YPR119W, strain clb2, active compounds read low 0.982 | locus YPR141C, strain kar3, active compounds read low 0.979 | locus YPR167C, strain met16, active compounds read low 0.955 | strain wtn01, active compounds read low 0.942
active: locus YBR021W, strain FUR4, active compounds read low 0.838 | locus YGR252W, strain gcn5, active compounds read low 0.74 | locus YKR001C, strain vps1, active compounds read low 0.871 | locus YNL307C, strain MCK1, active compounds read low 0.903 | locus YPR163C, strain tif3, active compounds read low 0.866
